Laboratory results as given in PubChem BioAssay (NCI).
This is part of a sample that, as a whole, favours compounds with a hit. Of some 79,000 tested, about 15% had one in any assay. The source made the active and inactive calls. Cut-off read from the data, not from the text of the source: active = growth inhibition above about 70%; inactive = the rest.

Experiments:
[1] = NCI Yeast Anticancer Drug Screen. Data for the rad52 strain (AID 147);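 note: 0% = growth of vehicle-treated control cultures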; conditions: S. cerevisiae rad52 mutant growth inhibition, stronger effect = higher value
How it was run: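 Measured: yeast growth inhibition. System: strain with a defined DNA damage repair alteration. Reference: vehicle-treated control cultures.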

[2] = NCI Yeast Anticancer Drug Screen. Data for the wt1 strain (AID 149);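 note: 0% = growth of vehicle-treated wt1 cultures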; conditions: S. cerevisiae wt1 strain (SPY 50644) growth inhibition, stronger effect = higher value
How it was run: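 Compounds are added to wt1 yeast cultures. Growth is then measured. Inhibition is expressed relative to vehicle-treated controls.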

[3] = NCI Yeast Anticancer Drug Screen. Data for the rad50EPP+ strain (AID 151);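 note: 0% = growth of vehicle-treated control cultures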; conditions: S. cerevisiae rad50 mutant strain, stronger effect = higher value
How it was run: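 One strain with a rad50 alteration (rad50EPP+) was compound-treated, its growth then compared to that of vehicle controls.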

[4] = NCI Yeast Anticancer Drug Screen. Data for the mgt1 strain (AID 153); conditions: S. cerevisiae mgt1 mutant growth inhibition, stronger effect = higher value
How it was run: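 After exposure of the mgt1 yeast mutant to compound, growth was measured and reported as inhibition compared with vehicle controls.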

[5] = NCI Yeast Anticancer Drug Screen. Data for the rad50 strain (AID 155);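 note: 0% = growth of vehicle-only cultures of the same strain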; conditions: S. cerevisiae rad50 strain growth inhibition, stronger effect = higher value
How it was run: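 Inhibition values express reduced yeast growth in compound-treated cultures relative to vehicle-treated controls.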

[6] = NCI Yeast Anticancer Drug Screen. Data for the mec2-1 strain (AID 157); conditions: S. cerevisiae mec2-1 strain, stronger effect = higher value
How it was run: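 Test agents were screened against the mec2-1 yeast strain, with defined DNA repair or cell cycle alteration. Growth was scored as inhibition against vehicle-only controls.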

[7] = NCI Yeast Anticancer Drug Screen. Data for the rad14 strain (AID 159);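 note: 0% = growth of vehicle-treated control cultures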; conditions: S. cerevisiae rad14 strain growth inhibition, stronger effect = higher value
How it was run: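 A mutant yeast strain defective in DNA damage repair is treated with compound; inhibition of its growth is scored against untreated, vehicle-exposed cultures.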

[8] = NCI Yeast Anticancer Drug Screen. Data for the sgs1 mgt1 strain (AID 161);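 note: 0% = growth of cultures given vehicle only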; conditions: S. cerevisiae sgs1 mgt1 strain, stronger effect = higher value
How it was run: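 Test agents were incubated with a DNA-repair-mutant yeast strain. Growth was then read and compared against vehicle-treated controls.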

[9] = NCI Yeast Anticancer Drug Screen. Data for the CLN2oe strain (AID 163);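 note: 0% = growth of vehicle-only control cultures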; conditions: S. cerevisiae CLN2oe strain, stronger effect = higher value
How it was run: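 Here, growth inhibition in a cell-cycle-altered yeast strain after compound exposure was quantified against vehicle control growth.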

[10] = NCI Yeast Anticancer Drug Screen. Data for the cln2 rad14 strain (AID 165);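 note: 0% = growth equal to vehicle treated cultures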; conditions: S. cerevisiae cln2 rad14 strain, stronger effect = higher value
How it was run: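 Growth of compound-exposed yeast (cln2 rad14 genotype) measured and expressed as inhibition relative to vehicle.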

[11] = NCI Yeast Anticancer Drug Screen. Data for the bub3 strain (AID 167); conditions: S. cerevisiae bub3 mutant strain, stronger effect = higher value
How it was run: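 Steps: expose the mutant yeast strain to compound; grow alongside vehicle-treated cultures; measure growth; express inhibition against the vehicle cultures.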

[12] = NCI Yeast Anticancer Drug Screen. Data for the wt2 strain (AID 169);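 note: 0% = growth of vehicle-treated yeast cultures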; conditions: S. cerevisiae wt2 strain growth inhibition, stronger effect = higher value
How it was run: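 Genetically defined yeast strains from a DNA-repair/cell-cycle panel were used. Compound-exposed yeast growth was measured, and the inhibition was calculated relative to vehicle treatment.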

[13] = NCI Yeast Anticancer Drug Screen. Data for the mlh1 strain (AID 171);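 note: 0% = growth of vehicle-treated control cultures of the same strain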; conditions: S. cerevisiae mlh1 strain growth inhibition, stronger effect = higher value
How it was run: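 Here the genetically defined yeast mutant is grown with each compound, and the extent to which its growth falls below that of vehicle-exposed cells is reported.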

[14] = NCI Yeast Anticancer Drug Screen. Data for the sgs1 strain (AID 173);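 note: 0% = growth of vehicle-only control cultures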; conditions: S. cerevisiae sgs1 mutant, stronger effect = higher value
How it was run: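 Relative growth inhibition, referenced to vehicle, was determined in a yeast strain with a defined alteration affecting DNA damage repair or cell cycle control after compound exposure.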

[15] = NCI Yeast Anticancer Drug Screen. Data for the mlh1 rad18 strain (AID 175); conditions: S. cerevisiae mlh1 rad18 strain growth inhibition, stronger effect = higher value
How it was run: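 In this whole-cell yeast screen, a strain with altered DNA damage repair is challenged with compound, and its growth is measured against matched vehicle-treated controls.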

[16] = at 5.0 µM (retest, dose inferred, filed as 0.5)
[17] = at 50.0 µM (retest, dose inferred, filed as 5.0)

Measured: growth inhibition

c1ccc2c(OCC3CO3)cccc2c1 (stereo not drawn)
active: [1]; at 33.0 µM 86% | [1]; at 100.0 µM 94% | [3]; at 11.0 µM 73% | [3]; at 33.0 µM 93% | [3]; at 100.0 µM 96% | [5]; at 33.0 µM 89% | [5]; [17] 94% | [5]; at 50.0 µM 92.8% | [5]; at 100.0 µM 95% | [6]; [17] 75% | [6]; at 100.0 µM 91% | [7]; at 100.0 µM 89% | [8]; [17] 83% | [8]; at 50.0 µM 84.5% | [10]; [17] 71% | [14]; at 11.0 µM 72% | [14]; at 33.0 µM 88% | [14]; at 100.0 µM 93% | [15]; [17] 86% | [15]; at 50.0 µM 82.1%
inactive: [1]; at 1.2 µM 3% | [1]; at 3.7 µM 12% | [1]; at 11.0 µM 45% | [2]; at 1.2 µM -2% | [2]; at 3.7 µM 0% | [2]; at 11.0 µM 0% | [2]; at 33.0 µM 4% | [2]; at 100.0 µM 18% | [3]; at 1.2 µM 9% | [3]; at 3.7 µM 30% | [4]; at 1.2 µM -1% | [4]; at 3.7 µM -1% | [4]; at 11.0 µM 0% | [4]; at 33.0 µM 4% | [4]; at 100.0 µM 32% | [5]; at 1.2 µM 0% | [5]; at 3.7 µM 12% | [5]; [16] 36% | [5]; at 11.0 µM 66% | [6]; at 1.2 µM 1% | [6]; at 3.7 µM 4% | [6]; [16] 6% | [6]; at 11.0 µM 10% | [6]; at 33.0 µM 32% | [6]; at 50.0 µM 49.3% | [7]; at 1.2 µM -1% | [7]; at 3.7 µM -3% | [7]; at 11.0 µM 1% | [7]; at 33.0 µM 17% | [8]; [16] 50% | [9]; at 1.2 µM -4% | [9]; at 3.7 µM -3% | [9]; at 11.0 µM -2% | [9]; at 33.0 µM 2% | [9]; at 100.0 µM 4% | [10]; [16] 3% | [10]; at 50.0 µM 63.8% | [11]; at 1.2 µM -3% | [11]; at 3.7 µM -5% | [11]; [16] -12% | [11]; at 11.0 µM -11% | [11]; at 33.0 µM -12% | [11]; [17] -8% | [11]; at 50.0 µM 13.2% | [11]; at 100.0 µM 21% | [12]; at 1.2 µM -2% | [12]; at 3.7 µM 7% | [12]; at 11.0 µM 0% | [12]; at 33.0 µM 5% | [12]; at 100.0 µM 25% | [13]; at 1.2 µM 0% | [13]; at 3.7 µM 1% | [13]; at 11.0 µM 5% | [13]; at 33.0 µM 10% | [13]; at 100.0 µM 40% | [14]; at 1.2 µM 15% | [14]; at 3.7 µM 41% | [15]; [16] 14%
